A selection: hits, their analogues and other compounds. The true share with any hit is near 2.7%.
NRP1-CendR mod = modulators of CendR peptide binding to NRP-1, primary screen, biochemical, fluorescence polarization, uHTS | Neuropilin-1 (Homo sapiens), O14786 | FAM-RPARPAR peptide binding to NRP-1 | inhibition, % at 25 µM | hit rate 0.85% among 360,000;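 active means inhibition or corrected inhibition above about 18%, plus a signal ratio from 0.5 to 1.5, limit read from the data, passing the limit was not always enough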
MPTP inh = mitochondrial permeability transition pore inhibitors, primary screen, biochemical, isolated mouse mitochondria, absorbance; Ca2+ swelling absorbance, 30 min; inhibition, % at 10 µM; hit rate 1.4% among 360,000; AID 602449, 2012;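 active means inhibition of 50% or more, scaled per plate between neutral and stimulator controls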;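 further: 0% = DMSO wells given calcium and 100% = 1 mM EGTA wells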
SKN-1 block = suppressors of acrylamide-induced Pgst-4::GFP reporter in worms, primary screen, SKN-1 inhibitor project, whole organism, uHTS, GFP/RFP fluorescence ratio, strain VP596. C. elegans VP596 Pgst-4::GFP/RFP ratio, 24 h. inhibition, % at 21.8 µM. hit rate 0.49% among 360,000. AID 624304, 2012;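 active means interference check ratio from 0.5 to 1.5 plus GFP to RFP signal ratio inhibition reaching or exceeding a fixed threshold, cut at about 30% in these data, passing the limit was not always enough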
ATG4B inhibitor = ATG4B protease inhibitors, primary screen, biochemical, fluorescence, uHTS; Cysteine protease ATG4B (Homo sapiens), Q9Y4P1; ATG4B cleavage of LC3-PLA2, NBD-HPC fluorescence, 1 h; inhibition, % at 8.33 µM; hit rate 0.51% among 340,000; AID 504462, 2011; in the data active means inhibition above about 40%
Target sequence (Q9Y4P1 whole entry, looked up): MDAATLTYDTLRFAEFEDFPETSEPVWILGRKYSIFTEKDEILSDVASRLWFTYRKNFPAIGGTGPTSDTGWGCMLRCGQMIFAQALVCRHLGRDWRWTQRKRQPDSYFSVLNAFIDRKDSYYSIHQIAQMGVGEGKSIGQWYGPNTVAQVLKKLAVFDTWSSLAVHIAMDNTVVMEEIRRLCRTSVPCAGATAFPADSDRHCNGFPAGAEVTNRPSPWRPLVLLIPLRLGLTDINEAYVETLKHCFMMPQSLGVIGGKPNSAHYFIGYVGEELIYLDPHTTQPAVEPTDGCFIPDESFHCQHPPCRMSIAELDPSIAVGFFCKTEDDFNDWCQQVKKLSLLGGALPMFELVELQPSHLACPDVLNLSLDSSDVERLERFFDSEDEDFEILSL
CFTR F508del cor = F508del CFTR correction, initial screen, CFBE line, single point | CFBE cells, YFP halide quenching; stimulated with forskolin plus potentiator P3; % fluorescence drop versus neutral controls | activity (quench increase), % at 7.58 µM | hit rate 0.36% among 350,000;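 active means mean added fluorescence quench of at least 8% versus neutral control, with both replicates also reaching 8%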;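 further: cells transiently co-express mutant CFTR-F508del with the halide-sensitive YFP; corrector assay measuring rescue of mutant channel to the surface after 24 h compound exposure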
The depositor's hits bear a star.

For COc1ccc(/C(C#N)=C/c2cccnc2)cc1 the results were NRP1-CendR mod 19.1*, MPTP inh -0.1, SKN-1 block 24.6 and CFTR F508del cor -3.0.
OCCC1CCCCN1CC(O)COCc1ccc(Cl)cc1 (stereo not drawn) was read as NRP1-CendR mod 21.2*, MPTP inh 0.0, SKN-1 block 0.7, ATG4B inhibitor -4.1 and CFTR F508del cor 0.2.
Screening c1ccc(SCc2cc(-c3ccccc3)no2)cc1 returned NRP1-CendR mod 2.8, MPTP inh 0.9, SKN-1 block 54.8*, ATG4B inhibitor 20.7 and CFTR F508del cor 0.3.
Screening C[C@H](CO)N1C[C@H](C)[C@H](CN(C)C(=O)Nc2ccccc2)OCCCC[C@H](C)Oc2ccc(NC(=O)Cc3ccccc3)cc2C1=O returned CFTR F508del cor -2.0.
Screening COC(=O)N(C)c1nc2ccccc2s1 returned NRP1-CendR mod -3.1, MPTP inh 0.7, SKN-1 block 1.0 and ATG4B inhibitor -3.0.
`O=C(C[C@@H]1C=C[C@@H](NC(=O)CN2CCOCC2)[C@@H](CO)O1)NC1CCC1` gave CFTR F508del cor -2.6.
For Cc1ccc(C(=O)N/N=C\C=C\c2ccc(Br)cc2)cn1 the results were NRP1-CendR mod -1.0, MPTP inh 0.1, SKN-1 block -20.7, ATG4B inhibitor -8.6 and CFTR F508del cor 1.9.
O=C(CSc1nncs1)NNC(=O)c1ccccc1Br was read as NRP1-CendR mod 20.2*, MPTP inh -2.4, SKN-1 block 3.8, ATG4B inhibitor -1.8 and CFTR F508del cor 3.2.
`COc1ccc(CN2CCNC(=O)C2CC(=O)NCCCn2cccn2)cc1C` (stereo not drawn) gave NRP1-CendR mod 2.6, MPTP inh 0.4, SKN-1 block 4.2, ATG4B inhibitor -0.4 and CFTR F508del cor 2.2.
COc1cccc(S(=O)(=O)Nc2ccc3c(c2)OC[C@@H](C)NC[C@@H](C)[C@@H](OC)CN(C)C3=O)c1 was read as CFTR F508del cor 0.4.
For Cc1cc(C)c(S(=O)(=O)Nc2ccc3c4c(cccc24)CC3)c(C)c1 the results were NRP1-CendR mod -23.5, MPTP inh -2.9, SKN-1 block 9.2 and ATG4B inhibitor 10.6.
`CC(=O)Nc1ccc2c(c1)-c1ccc(F)cc1C2` gave NRP1-CendR mod 17.0, MPTP inh 1.6, SKN-1 block 17.8, ATG4B inhibitor -12.3 and CFTR F508del cor -5.9.
`COCOc1ccc(C=O)cc1OCOC` gave NRP1-CendR mod 22.1*, MPTP inh -2.2, SKN-1 block -8.1, ATG4B inhibitor 1.6 and CFTR F508del cor 2.8.
`CCCN(C)C[C@@H]1Oc2cc(C#Cc3ccc(OC)cc3)ccc2S(=O)(=O)N([C@H](C)CO)C[C@@H]1C` gave CFTR F508del cor -0.4.
For O=C(Cc1ccncc1)NCC[C@@H]1CC[C@H](NS(=O)(=O)c2ccccc2Cl)[C@H](CO)O1 the results were CFTR F508del cor -0.2.
Screening CCc1nc2sc3c(c2c(=O)n1N)CC(C)(C)OC3 returned NRP1-CendR mod 3.1, MPTP inh 0.8, SKN-1 block 2.1, ATG4B inhibitor 8.7 and CFTR F508del cor 2.0.
For O=C(C[C@@H]1CC[C@H]2[C@@H](COC[C@H](O)CN2Cc2ccncc2)O1)NCC1CC1 the results were CFTR F508del cor 1.3.
Screening Cc1cc(NCc2ccccn2)n2nc(C)c(-c3ccccc3)c2n1 returned NRP1-CendR mod 0.1, MPTP inh 3.0, SKN-1 block 5.5, ATG4B inhibitor -5.1 and CFTR F508del cor 11.7*.
For c1ccc(CCNc2ncnc3c2cnn3-c2ccccc2)cc1 the results were NRP1-CendR mod 6.1, MPTP inh 5.3, SKN-1 block 35.3* and ATG4B inhibitor -6.2.
`CCCN(CC(=O)Nc1cc(C)on1)CC(=O)Nc1ccc(F)c(F)c1F` gave NRP1-CendR mod 22.6*, MPTP inh 1.1, SKN-1 block -4.9, ATG4B inhibitor -9.3 and CFTR F508del cor -4.3.
`Cc1cccc(OCC(=O)NNC(=O)c2ccc3nc[nH]c3c2)c1` gave NRP1-CendR mod 5.3, MPTP inh -1.0, SKN-1 block -9.2, ATG4B inhibitor -6.1 and CFTR F508del cor 16.6*.
`C[C@@H]1CN([C@H](C)CO)C(=O)c2cc(NC(=O)Nc3ccccc3)ccc2O[C@@H](C)CCCCO[C@@H]1CN(C)C(=O)C1CCCCC1` gave CFTR F508del cor 0.0.
Screening O=C(Nc1ccc2c(c1)[C@H]1C[C@@H](CC(=O)N3CCOCC3)O[C@@H](CO)[C@H]1O2)C1CCC1 returned CFTR F508del cor -0.9.
Screening O=C(C[C@@H]1C[C@H]2c3cc(NS(=O)(=O)c4ccccc4)ccc3O[C@H]2[C@H](CO)O1)NC1CCCC1 returned CFTR F508del cor -0.1.
O=C(NNC(=O)c1ccccc1Br)c1cccs1 was read as NRP1-CendR mod 24.9*, MPTP inh -2.8, SKN-1 block 0.1, ATG4B inhibitor -5.1 and CFTR F508del cor 0.6.
Screening CC1=Nc2ccc(C)cc2/C1=C/c1c(N)n2nc(CC(=O)N3CCOCC3)sc2nc1=O returned NRP1-CendR mod -70.2, MPTP inh -2.0, SKN-1 block 37.5*, ATG4B inhibitor -7.8 and CFTR F508del cor -0.7.
CS(=O)(=O)N1CCC(Oc2ccccc2C(=O)NC2CCOC2)CC1 (stereo not drawn) was read as NRP1-CendR mod 9.6, MPTP inh -0.5, SKN-1 block -2.0, ATG4B inhibitor 1.6 and CFTR F508del cor 6.5.
Screening CO[C@H](CN(C)Cc1nccs1)[C@H](C)CN([C@H](C)CO)S(=O)(=O)c1ccc(C)cc1 returned CFTR F508del cor -0.5.
CC(Nc1ccc(Br)cc1)C(=O)N/N=C/c1ccccc1OCc1ccccc1 (stereo not drawn) was read as NRP1-CendR mod 22.6, MPTP inh 14.5, SKN-1 block 4.5 and ATG4B inhibitor 2.0.
For Cc1ccc(-n2nnnc2CNC(=O)C2CC(=O)N(c3ccccc3)C2)cc1C (stereo not drawn) the results were NRP1-CendR mod 28.2*, MPTP inh 0.3, SKN-1 block -3.0, ATG4B inhibitor -8.2 and CFTR F508del cor 1.8.
Screening O=C(C=Cc1ccccc1)c1ccc([N+](=O)[O-])cc1 returned NRP1-CendR mod 17.6*, MPTP inh -1.7, SKN-1 block 1.9, ATG4B inhibitor -7.3 and CFTR F508del cor 5.0.
Cc1noc(C)c1NC(=O)Nc1ccc2c(c1)C(=O)N([C@@H](C)CO)C[C@H](C)[C@H](CN(C)C(=O)Nc1ccc3c(c1)OCO3)OCCCC[C@H](C)O2 was read as CFTR F508del cor -1.4.
For COc1ccc(NC(=O)c2ccco2)cc1NC(=O)c1ccco1 the results were NRP1-CendR mod 0.0, MPTP inh -1.6, SKN-1 block 2.9 and ATG4B inhibitor -0.2.
For CO[C@@]12[C@@H]3N[C@@H]3CN1C1=C(C(=O)C(N)=C(C)C1=O)[C@@H]2COC(N)=O the results were NRP1-CendR mod 9.8, MPTP inh -0.6, SKN-1 block 12.4, ATG4B inhibitor 2.9 and CFTR F508del cor 14.3*.

From PubChem
